Screening results (PubChem BioAssay)
The sample as a whole holds a higher share of hits than the screen did.
mHTT CaM bind: disrupts binding of mutant huntingtin to calmodulin | P42858 | AlphaScreen His-mHTT/GST-CaM binding, luminescence | inhibition, % at 15 µM | 3.6% of 190,000 active
Pf apPOL inh: Pf-apPOL DNA polymerase inhibition. Recombinant Pf-apPOL, molecular beacon fluorescence, 1.5 h. inhibition, % at 10 µM. 0.25% of 210,000 active
Of the large screens only hits and unclear results are named; the others gave an inactive call. Rule as the data show it: active = inhibition above about 50%; inactive = the rest.

N=C1S/C(=C\c2ccc(-c3ccc(Cl)cc3C(=O)O)o2)C(=O)N1c1nccs1	mHTT CaM bind 75
NNc1nc(Nc2ccccc2)nc(N2CCOCC2)n1	mHTT CaM bind 98
Cc1[nH]nc2c1C(c1ccccc1)C(C#N)=C(N)O2 (centres undefined)	none (no result: mHTT CaM bind)
Cc1cccc(NC(=O)Nc2ccc3nncn3c2)c1	none
CC(C)CC(=O)N1CCN(Cc2noc3ccccc23)CC1	none
CCCS(=O)(=O)NCCc1csc(-c2ccc(OC)c(OC)c2)n1	none
Cc1noc(C)c1C(=O)NCC(c1ccccc1)c1c[nH]c2ccccc12 (centres undefined)	none (no result: mHTT CaM bind)
O=C(Nc1ccccc1[N+](=O)[O-])c1ccc(Cl)c(S(=O)(=O)NCc2ccco2)c1	Pf apPOL inh 53.6
O=[N+]([O-])c1cc(F)c(N2CCOCC2)cc1N1CCCCC1	none
COc1ccc(CNC(=O)c2cc3c(n2C)CCN(Cc2ccc(F)cc2)C3)cc1	none
CC(=O)c1c(C)oc2c1c1c(c3ccccc32)OCN(C2CCCCC2)C1	none
CC(NCC(O)Cn1c2ccccc2c2ccccc21)C(=O)O (centres undefined)	none
CCOc1ccccc1NC(=O)c1c(NCc2ccccn2)sc2c1CCC(C)C2 (centres undefined)	none
COc1ccccc1Nc1nc(-c2c(C)nc3sccn23)cs1	mHTT CaM bind 80
CCn1ccc2oc(C)c(C(=O)N3CCN(c4ccccc4Cl)CC3)c2c1=O	mHTT CaM bind 77
COc1ccc(S(=O)(=O)Nc2nc(C(=O)NCc3ccco3)cs2)cc1	none
O=C1Nc2ccccc2Oc2cc([N+](=O)[O-])cc(Oc3ccc(Br)cc3)c21	none
COc1cc2c(cc1N)OCO2	mHTT CaM bind 54 (no result: Pf apPOL inh)
CC(NC(=O)CN1C(=O)/C(=C/c2ccc(Cl)cc2)Sc2ccccc21)c1ccccc1 (centres undefined)	none
O=C(CCCCCCC(=O)N/N=C/c1cc(Br)cs1)N/N=C/c1cc(Br)cs1	none (no result: Pf apPOL inh)
O=C1CC(Nc2ccc(F)cc2)C(=O)N1c1ccc(Cl)c(Cl)c1 (centres undefined)	none
Cc1c(Cc2ccccc2)sc(N)c1C(N)=O	mHTT CaM bind 75
Cc1cc(C)c(C)c(S(=O)(=O)N2CCC(c3noc(-c4ccccc4)n3)CC2)c1C	none
CC1(C)CC(CCN(Cc2ccccc2)C(=O)c2ccco2)(c2ccccc2)CCO1 (centres undefined)	none
COc1cc(OC)c2c(-c3ccccc3)cc(=O)oc2c1C(CCN1CCCC1)c1ccc2c(c1)OCO2 (centres undefined)	mHTT CaM bind 100
COc1ccc(Cl)cc1NC(=O)c1cn2c(n1)COCC2	none
COc1ccc(-c2noc(-c3ccc(OC)c([N+](=O)[O-])c3)n2)cc1OC	none
COc1ccc(-c2c(C)oc3cc(O)ccc3c2=O)cc1OC	none
Cc1[nH]c2ccccc2c1C(C[N+](=O)[O-])c1ccc(F)cc1 (centres undefined)	mHTT CaM bind 54.0
COc1ccccc1OCC(=O)Nc1ccc(Nc2ccccc2)cc1	mHTT CaM bind 61
Cc1sc(N)nc1-c1cc2ccccc2oc1=O	none
CN(C)CCNC(=O)C1CCN(Cc2cc3ccccc3n2Cc2cccc(F)c2)CC1	mHTT CaM bind 100
O=[N+]([O-])c1ccc(S(=O)(=O)CC(Cl)CS(=O)(=O)Cc2ccccc2)cc1 (centres undefined)	mHTT CaM bind 100
O=C(COc1ccc(F)cc1)Nc1nnc(C2CC(=O)N(c3ccc(F)cc3)C2)o1 (centres undefined)	mHTT CaM bind 68
Cc1ccc2cccc(SCc3ccc([N+](=O)[O-])cc3)c2n1	none
CCN(C)C(=O)C1CN(C(=O)c2ccc(C)cc2)CC1c1cccc(C(F)(F)F)c1 (centres undefined)	none
O=C(O)CCC(=O)Nc1nc2n(n1)C(c1ccccc1)C=C(c1ccc(Cl)cc1)N2 (centres undefined)	none
O=C(Nc1ccccc1F)C(NS(=O)(=O)c1cccs1)c1ccccc1 (centres undefined)	none
O=C(Nc1sccc1-c1nc2ccccc2s1)c1cc(Br)ccc1Cl	none
Cc1[nH]c2ccccc2c1C(=O)CN1CCCC1	mHTT CaM bind 59.4
CCc1cc(C2CCCN2C(=O)c2cc(C)no2)on1 (centres undefined)	none
O=C(NCc1cccnc1)C(=O)NCc1cccnc1	none
COc1cc(/C=C2/SC(c3ccc(C)cc3)=NC2=O)cc(OC)c1OC	none
Cc1cc(Cl)ccc1NC(=O)c1cccc(Cn2cncn2)c1	none
CCCCOc1ccc(-c2nc(C=Nc3ccc(C)cc3C)c(O)o2)cc1	none
Cc1nc2c(C(=O)NCc3ccccc3)cnn2c(C)c1Cc1cccc(Cl)c1	none
Cc1cccc(NCC(O)Cn2c(C)c(C)c3ccccc32)c1C (centres undefined)	mHTT CaM bind 93
CC(=O)c1c(C)oc2c1c1c(c3ccccc32)OCN(C2CC(C)(C)NC(C)(C)C2)C1	mHTT CaM bind 78
O=C(Nc1nccs1)C1COc2ccccc2O1 (centres undefined)	none
N#Cc1ccc(-c2csc(NC(=O)NCc3ccc(F)cc3)n2)cc1	none
COc1ccc(OC)c(Nc2nc(-c3cccc([N+](=O)[O-])c3)cs2)c1	none
COc1ccc(C2CC(=O)Oc3c(C(CCN4CCCCC4)c4ccc(N(C)C)cc4)c(OC)cc(OC)c32)cc1 (centres undefined)	mHTT CaM bind 100.8
Cc1cc(C)c(S(=O)(=O)NCCC2CCN(C(=O)c3ccccc3)CC2)cc1C	mHTT CaM bind 63.7
CCCCC(=O)NC(c1ccccc1)c1ccc2cccnc2c1O (centres undefined)	mHTT CaM bind 100
COC(=O)c1cc(Nc2ccc(C)cc2)c2ccccc2n1	none
CC(C)C(=O)N1CCCC1c1cccc(F)c1 (centres undefined)	none
Cc1ccc(C(=O)N2CCN(C(C(=O)N3CCCC3)C3CCCC3)CC2)cc1 (centres undefined)	none
c1ccc(Cn2c(-c3ccccc3)csc2=Nc2ccccc2)cc1	none (no result: Pf apPOL inh)
CC(=C1N=C(c2ccccc2)OC1=O)N(C)C	none (no result: mHTT CaM bind)
O=C(CSc1ccc(F)cc1)Nc1nnc(C2CC(=O)N(c3ccccc3)C2)o1 (centres undefined)	none
O=C(Cn1cnc2ccccc2c1=O)NCCOc1ccc(-c2ccccn2)nn1	mHTT CaM bind 100
CNC(=O)c1cccc(C(=O)N(C)c2ccccc2)n1	none
CCN(CC)S(=O)(=O)c1ccc(C(=O)Nc2c3c(nn2C(C)(C)C)CS(=O)C3)cc1 (centres undefined)	none
CCn1nccc1C(=O)N1CCCC2(C1)Nc1ccccc1NC2=NCc1ccccc1 (centres undefined)	none
O=C(Nc1c2c(nn1-c1ccc(Cl)cc1)CSC2)C1CCCC1	none
Cc1ccc(C(=O)N2CCC(CCNC(=O)c3ccc4c(c3)OCO4)CC2)cc1	none
CC(=O)Nc1ccc(OCc2cn(CC(=O)c3ccc(O)cc3)nn2)cc1	mHTT CaM bind 52
COc1ccc(NC(=O)CC2(C)NN=C(c3ccccc3)S2)c(OC)c1 (centres undefined)	mHTT CaM bind 73
CSc1nnc2c(n1)OC(/C=C/c1ccco1)Nc1ccc(Br)cc1-2 (centres undefined)	mHTT CaM bind 92
Cc1ccccc1-c1ccc(CN2C(C)C(=O)N(Cc3cn(Cc4ccco4)nn3)CCS2(=O)=O)cc1 (centres undefined)	mHTT CaM bind 92
COc1ccccc1CN1Cc2cccc3c2[C@@H](CC1=O)[C@H](O)[C@H](O)C3	none
CC(NC(=O)c1ccc(-c2ccnc(N3CCCC3)n2)cc1)c1cccnc1 (centres undefined)	none
O=C1CCCc2nn(-c3ccccc3)c(-c3ccccc3O)c21	none
O=S(=O)(c1ccccc1)c1nc(C(c2ccccc2)c2ccccc2)oc1N1CCOCC1	none
CC(CC(=O)Nc1nc2c(s1)CCCC2)c1ccccc1 (centres undefined)	none
COc1cccc(C2=N/C(=C\c3ccccc3OC)C(=O)N2c2ccc(OC)c(OC)c2)c1	none
Cc1ccccc1NC(=O)CN(C)S(=O)(=O)c1ccc2[nH]c3c(c2c1)CCCC3	none
